One assay has as its target XCL2. The experiment in a line: pooled miR-30 sensor sort-seq; sequence = guide strand. The following applies: shRNA.
TAAAAGGTGAGTATAATCTCAG gave a sensor-assay potency score (higher = more potent) of -0.178.
For the sequence CTATGTGAGACTTCACTCCCTA, the sensor-assay potency score (higher = more potent) was -0.487.
In the case of TATAATCTCAGTCCATGAGGGT, the sensor-assay potency score (higher = more potent) was -0.365.
Still for that read-out and setting: next, TTGATTCTGCTAACTGGCAGTC: -0.401.
As to TTCTGCTAACTGGCAGTCGCTG, the sensor-assay potency score (higher = more potent) is -1.02.
Same read-out and setting: to CTTGATTCTGCTAACTGGCAGT belongs -1.63; to TCACACAGGTCCTCCTATGTGA, -0.506.
Regarding TCTTGATTCTGCTAACTGGCAG, the sensor-assay potency score (higher = more potent) was -0.712.
For the sequence ATAATCTCAGTCCATGAGGGTG, the sensor-assay potency score (higher = more potent) is -1.29.
Take TGCTAACTGGCAGTCGCTGGGT: the sensor-assay potency score (higher = more potent) was -0.761.
Sequence TATGTGAGACTTCACTCCCTAC came in with a sensor-assay potency score (higher = more potent) of -0.968.
Same read-out and setting: to TCTGCTAACTGGCAGTCGCTGG belongs -0.99.

The target in a further assay is XKR5. The assay is described as above. The note with it: shRNA.
With TAGCAGACAATTTTGACTGGAA, the sensor-assay potency score (higher = more potent) was 0.477.
The sequence TTGTAGAACAGAACCAGACTCA gave a sensor-assay potency score (higher = more potent) of 0.203.
The sequence TATCTGTGAAGTCTGAGGCTAG returned a sensor-assay potency score (higher = more potent) of 0.0293.
Still for that read-out and setting: next, TTGATCTTAGACACATTTCCTG: 0.217; TAAATTACCAGTGAGACACTGC: 0.68.

Source of the values: the OligoGym collection.
Further: reference of the scale not given here.
